Sampled rows, rich in hits. Any-hit rate of the full collection: about 21%.
DT40 TDP1 CPT – DT40-hTDP1 cell growth loss with CPT; chicken DT40 Tdp1-/-;hTDP1 cells + 20 nM CPT, ATP luminescence, 48 h; AID 686979; 12% of 420,000 active; Potency, µM (highest dose often 46.2 µM), for the others: at the highest dose activity change, negative = growth inhibition, actives largely listed as inhibitors; note: potency is the fitted concentration of half-maximal effect; % is set by controls: 0 for no effect and ±100 for the full control effect; nearly all actives have a fitted effect of over 55% in size
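Chicken DT40 Tdp1-/- cells complemented with human TDP1, 400 cells/well, exposed to compounds plus 20 nM camptothecin for at least 48 h at 37 C; viability read as ATP content by CellTiter-Glo luminescence.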
DT40 TDP1 no CPT – qHTS for Inhibitors of human tyrosyl-DNA phosphodiesterase 1 (TDP1): qHTS in cells in absence of CPT; DT40 Tdp1-/- hTDP1 cells, no CPT, ATP luminescence, 48 h; Potency, µM (doses to about 46.2 µM), for the others: at the top dose activity change, negative = growth inhibition, usual class: inhibitors; 15% of 420,000 active; AID 686978, 2013; note: potency is the fitted concentration of half-maximal effect; % is set by controls: 0 for no effect and ±100 for the full control effect; nearly all actives have a fitted effect of over 55% in size
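A cellular qHTS used chicken DT40 cells lacking endogenous Tdp1 but carrying stably transfected human TDP1. Compounds were applied without camptothecin, and cell growth kinetics were judged by ATP-dependent luminescence after ≥48 hr.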
ClpP mod – qHTS Assay for Activators of ClpP | purified B. subtilis ClpP, FRET peptide cleavage, 20 min | Potency, µM (series often up to 57.5 µM), inactives show top-dose activity change, negative = active | 1.9% of 340,000 active | AID 651965, 2013; active = well fitted falling curve with a large enough effect; inconclusive = small, poorly fitted or top-dose-only effect; inactive = no such curve, though single readings can be large or run the other way; note: potency is the fitted concentration of half-maximal effect; the source files actives as falling curves though it sought activators and does not explain the sign; nearly all actives have a fitted effect of over 65% in size
Target sequence (P80244 whole entry, looked up): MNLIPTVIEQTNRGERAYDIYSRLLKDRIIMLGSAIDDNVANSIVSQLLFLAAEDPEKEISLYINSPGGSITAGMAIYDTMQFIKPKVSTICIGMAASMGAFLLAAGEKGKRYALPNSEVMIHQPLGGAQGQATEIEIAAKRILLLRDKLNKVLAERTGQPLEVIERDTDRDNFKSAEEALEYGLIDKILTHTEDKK
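ClpP 10 microg/mL final, pH 8 Tris/KCl buffer with BSA, glycerol, Tween-20; compound pinned in; FRET-FV substrate; RT 20 min; Ex320/Em430; ΔFRET vs ADEP 5.8 microM, DMSO, no enzyme.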
D3 antag – blocks the human D3 dopamine receptor. P35462. max response, negative = inhibition, %. AID 652054. 2.5% of 360,000 active. D3R cells, DiscoveRx beta-arrestin luminescence, antagonist mode; active compounds read low; in the data active = max response below about -50%; inconclusive = no clear call, values can overlap the other calls; note: % is set by controls: 0 for no effect and ±100 for the full control effect
Target sequence (P35462 whole entry, looked up): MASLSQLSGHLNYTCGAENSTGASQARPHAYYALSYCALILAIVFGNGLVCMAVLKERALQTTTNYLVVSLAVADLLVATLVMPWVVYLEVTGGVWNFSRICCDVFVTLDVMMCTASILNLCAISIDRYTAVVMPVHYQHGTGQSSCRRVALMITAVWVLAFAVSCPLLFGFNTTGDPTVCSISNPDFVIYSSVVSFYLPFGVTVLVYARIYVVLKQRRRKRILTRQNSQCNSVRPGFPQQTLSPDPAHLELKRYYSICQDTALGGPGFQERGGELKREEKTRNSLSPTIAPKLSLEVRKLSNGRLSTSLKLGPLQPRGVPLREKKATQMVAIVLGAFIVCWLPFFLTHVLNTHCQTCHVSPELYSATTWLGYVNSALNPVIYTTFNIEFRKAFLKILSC
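Cells plated overnight at 1500 cells/well, then exposed to library compounds with dopamine controls for 90 minutes at 37 degrees C. DiscoveRx reagent added for 30–60 minutes at room temperature; luminescence read, quantitative HTS format.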
DRD3 agonist – agonists of human D3 dopamine receptor | max activation, % | D3R DiscoveRx beta-arrestin cells, luminescence, 90 min | 0.58% of 410,000 active | P35462; in the data active = max activation above about 30%; note: 0% is about no effect
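Agonist-mode cell screen: cells plated at 1500/well and incubated overnight at 37 °C, then exposed to library compounds for 90 min at 37 °C. Detection reagent was added for 30–60 min at room temperature, and luminescence was read.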
IL1B secr inh – inhibitors of inflammasome signaling (IL-1 beta secretion) | activity change, % at 57.5 µM | AID 743279 | 4.7% of 360,000 active | THP-1 LPS/ATP IL-1B secretion, AlphaLISA, 16 h; active compounds read low; in the data active = activity change below about -50%; inconclusive = mostly about -30% to -49%; note: % is set by controls: 0 for no effect and ±100 for the full control effect
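Secreted IL-1B measured by AlphaLISA bead assay after 16 h compound exposure of THP-1 cells; compounds (final up to 57.5 uM) added 1 h before LPS (250 ng/mL) and ATP (1.25 mM) stimulation; lower signal means less secretion.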
The depositor's hits bear a star; ? = inconclusive; . = no result given. Unless noted, calls come from the whole dose curve; as a rule, active = well fitted inhibition curve with a large enough effect; inconclusive = small, poorly fitted or top-dose-only effect; inactive = flat fitted curve, though single readings scatter.

SMILES	DT40 TDP1 CPT	DT40 TDP1 no CPT	ClpP mod	D3 antag	DRD3 agonist	IL1B secr inh
O=C(COc1ccc(F)cc1)NCC1(N2CCCCC2)CCCCC1	1%	2%	-3%	-28	-11	-13
Cc1ccc(CSc2ncc(Cl)c(C(=O)Oc3ccc(F)cc3)n2)cc1	-23%	-5%	-6%	.	-15	.
O=C(CSC1=Nc2ccccc2N=C(c2ccc(F)cc2)C1)NCc1ccc(Cl)cc1	21µM*	?	2%	.	-2	.
CCCCOC(=O)c1ccc(NC(=O)c2sc3nc(C)cc(C)c3c2N)cc1	-80%	?	4%	.	9	.
Cc1ccccc1OCc1nc2ccccc2n1C	?	?	0%	3	-11	2
COc1ccc(CNc2oc(COc3cccc(C)c3)nc2C#N)cc1	4.1µM*	?	-13%	.	-12	.
CCc1ccc(C(=O)c2cn(CC(=O)Nc3ccc(OC)cc3OC)c3ccc(CC)cc3c2=O)cc1	8%	-15%	-1%	.	-32	.
CCNC(=O)CN(c1ccc(C)cc1)S(=O)(=O)c1ccccc1	-15%	4%	-4%	-6	0	-9
CN1C=CC2=C(C#N)C(N)C(C#N)(C#N)C(c3ccccc3)C2C1 (centres undefined)	-29%	?	28µM*	?	-5	-13
O=C(Nc1ccccc1)N(O)c1ccc(Cl)cc1	18µM*	29µM*	0%	1	-7	10
CC1Cc2nc(SCC(=O)NCC3CCCO3)n(C)c(=O)c2S1 (centres undefined)	4%	-3%	-3%	-53*	14	9
N#Cc1ccc(C(=O)Nc2nnc(-c3ccco3)o2)cc1	?	6.5µM*	.	-2	3	28
O=C1Nc2ccccc2C1=Nc1cccc([N+](=O)[O-])c1	-16%	-7%	3%	-3	-1	8
COc1ccc(C)cc1NC(=O)C(NS(=O)(=O)c1cccc2nsnc12)c1ccccc1 (centres undefined)	?	?	1%	.	-15	.
CCOc1ccccc1NC(=O)c1ccc(CN2CCc3ccccc3C2)cc1	0%	?	1%	-70*	-29	1
O=Cc1ccccc1-c1cn(CN2C(=O)c3ccccc3C2=O)nn1	-1%	4%	-1%	-2	-12	24
Cc1c(C(=O)NCc2cccc(C(F)(F)F)c2)sc(=O)n1Cc1ccc(S(=O)(=O)N(C)C)cc1	21µM*	?	1%	8	3	?
Cc1cc2c(cc1NS(=O)(=O)c1cccc(C#N)c1)n(C)c(=O)c(=O)n2C	4%	?	-1%	.	0	.
CC(=O)OC[C@H]1O[C@@H](O[C@H]2C[C@]3(C)C(C[C@@H](O)C4C([C@]5(C)CC[C@@H](C(C)(C)O)O5)CC[C@]43C)[C@@]3(C)CC[C@H](O)C(C)(C)C23)[C@H](O[C@@H]2O[C@@H](C)[C@H](O)[C@@H](O)[C@H]2O)[C@@H](O)[C@@H]1O (some centres undefined)	0%	1%	3%	-6	16	3
O=C(COc1ccc(F)cc1Cl)Nc1cccc(S(=O)(=O)N2CCCCCC2)c1	?	?	-5%	7	-7	-12
CN1CCN(S(=O)(=O)c2cccc(C(=O)NC3CCCC3)c2)CC1	-5%	-16%	-3%	11	5	-1
O=C(COc1nsnc1N1CCOCC1)Nc1ccc(Br)cc1	?	21µM*	.	-20	-14	-10
Nc1nc2ccc(Cl)cc2cc1C(=O)NCCc1ccc(O)cc1	?	18µM*	-24%	4	5	-7
CCOc1cc(C(=O)NCc2ccncc2)cc(OCC)c1OCC	-26%	2%	-1%	-100*	-28	28
Cc1cc(F)ccc1C(O)c1ncc(-c2cccc(OCc3ccccc3)c2)[nH]1 (centres undefined)	?	16µM*	1%	0	-3	-14
SMILES	DT40 TDP1 CPT	DT40 TDP1 no CPT	ClpP mod	D3 antag	DRD3 agonist	IL1B secr inh
COCCCNC(=O)CSc1c2c(nc3ccc(Cl)cc13)CCCC2	?	?	0%	-25	-13	-155*
O=C(O)c1cccnc1C(=O)c1ccccc1	10%	12%	.	14	6	4
CC(C)C(=O)N1CCN(c2ccc(NC(=O)COc3ccccc3[N+](=O)[O-])cc2)CC1	15µM*	18µM*	.	144	0	-90*
COc1ccc(Oc2ncc3ncc(=O)n(Cc4cccs4)c3n2)cc1	?	23µM*	.	.	.	.
Cc1nn(C)cc1NC(=O)CC12CC3CC(CC(C3)C1)C2	?	?	6%	4	0	17
COC(=O)[C@@H](Cc1ccccc1)NC(=O)Cn1cc(C)c(=O)[nH]c1=O	0%	3%	0%	-6	9	0
COc1cc(NC(=O)COC(=O)C2CC(O)CN2S(=O)(=O)c2ccc(Cl)cc2)c(C)cc1[N+](=O)[O-] (centres undefined)	9%	4%	0%	-2	2	22
O=C(COC(=O)c1cc2c(s1)CCC2)Nc1ccc(F)cc1	?	15µM*	.	10	6	0
O=C(Cn1cnc2ccccc2c1=O)NCCC(=O)Nc1ccccc1C(F)(F)F	16%	-8%	.	-16	-10	17
Cc1ccc(C(=O)Nc2nnc(-c3ccco3)o2)cc1	23µM*	23µM*	-3%	-19	-6	-4
CCCc1nnc(NC(=O)c2nc(SCC)ncc2Cl)s1	-29%	-4%	-2%	.	-17	.
O=C1CCN(Cc2cccnc2)CCN1[C@H](CO)Cc1ccccc1	-9%	-21%	0%	-67*	-31	-16
Cc1ccc(N=C2NC(=O)/C(=C/c3cn(C)c4ccccc34)S2)cc1C	18µM*	18µM*	1%	?	-11	-25
COCCn1c(=NC(=O)CCS(=O)(=O)c2ccccc2)sc2cc(F)ccc21	18µM*	21µM*	-7%	-5	-9	-4
O=C1NCC(O)=C1C=Nc1ccccc1O	?	?	1%	-4	-5	7
O=C(CSc1cn(CCNC(=O)c2ccc3ccccc3c2)c2ccccc12)NCc1ccco1	16µM*	?	-4%	8	1	?
COc1ccccc1OCCC(=O)NCc1ccc2c(c1)OCO2	?	?	.	1	2	40

Screens deposited in PubChem BioAssay by National Center for Advancing Translational Sciences (NCATS).
